Experimental data as given in PubChem BioAssay (NCI).
Values joined by “and” are separate entries in the source; they are usually repeats but may differ in a detail not shown here. Identical values can stand only once. This is part of a sample that, as a whole, favours compounds with a hit. Of some 79,000 tested, about 15% had one in any assay. More than one record can exist for a structure, and the calls need not agree. Active and inactive are the calls of the source. No stated cut-off is given here; in the data, active means growth inhibition above about 70%; inactive means the rest.

Legend:
[1] = NCI Yeast Anticancer Drug Screen. Data for the rad50 strain (AID 155);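 further: 0% = growth of vehicle-only cultures of the same strain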; details: S. cerevisiae rad50 strain growth inhibition, stronger effect = higher value
Procedure, shortened: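 Inhibition values express reduced yeast growth in compound-treated cultures relative to vehicle-treated controls.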

[2] = NCI Yeast Anticancer Drug Screen. Data for the mec2-1 strain (AID 157); details: S. cerevisiae mec2-1 strain, stronger effect = higher value
Procedure, shortened: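 Each compound was tested on mec2-1 yeast, a strain altered in DNA damage repair or cell cycle control. Growth inhibition is reported relative to vehicle.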

[3] = NCI Yeast Anticancer Drug Screen. Data for the sgs1 mgt1 strain (AID 161);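 further: 0% = growth of cultures given vehicle only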; details: S. cerevisiae sgs1 mgt1 strain, stronger effect = higher value
Procedure, shortened: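 Mutant yeast exposed to compound; growth scored against vehicle-only wells.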

[4] = NCI Yeast Anticancer Drug Screen. Data for the cln2 rad14 strain (AID 165);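 further: 0% = growth equal to vehicle treated cultures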; details: S. cerevisiae cln2 rad14 strain, stronger effect = higher value
Procedure, shortened: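 Test compounds were added to cln2 rad14 yeast cultures; inhibition of growth was then determined by comparison with vehicle treatment.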

[5] = NCI Yeast Anticancer Drug Screen. Data for the bub3 strain (AID 167); details: S. cerevisiae bub3 mutant strain, stronger effect = higher value
Procedure, shortened: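 Steps: expose the mutant yeast strain to compound; grow alongside vehicle-treated cultures; measure growth; express inhibition against the vehicle cultures.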

[6] = NCI Yeast Anticancer Drug Screen. Data for the mlh1 rad18 strain (AID 175); details: S. cerevisiae mlh1 rad18 strain growth inhibition, stronger effect = higher value
Procedure, shortened: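 Inhibition values reflect reduced growth of mutant yeast versus vehicle-treated controls following compound exposure; the mutations affect DNA damage repair.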

[7] = at 5.0 µM (retest, dose inferred, filed as 0.5)
[8] = at 50.0 µM (retest, dose inferred, filed as 5.0)

Compound | growth inhibition [1, 7] | growth inhibition [1, 8] | growth inhibition ([1]; at 50.0 µM) | growth inhibition [2, 7] | growth inhibition [2, 8] | growth inhibition ([2]; at 50.0 µM) | growth inhibition [3, 7] | growth inhibition [3, 8] | growth inhibition ([3]; at 50.0 µM) | growth inhibition [4, 7] | growth inhibition [4, 8] | growth inhibition ([4]; at 50.0 µM) | growth inhibition [5, 7] | growth inhibition [5, 8] | growth inhibition ([5]; at 50.0 µM) | growth inhibition [6, 7] | growth inhibition [6, 8] | growth inhibition ([6]; at 50.0 µM)
COc1cc(O)ccc1C(=S)SC | 6% (inactive) | 78% (active) | 85% (active) | 1% (inactive) | 18% (inactive) | 29.6% (inactive) | 5% (inactive) | 66% (inactive) | 42.5% (inactive) | 0% (inactive) | 29% (inactive) | 9% (inactive) | -5% (inactive) | 33% (inactive) | -6.9% (inactive) | 12% (inactive) | 87% (active) | 30.9% (inactive)
O=C1C(CN2CCOCC2)CCCC1CN1CCOCC1 (stereo unspecified) | 0% (inactive) | 97% (active) | 12.2% (inactive) and 1.25% (inactive) | 4% (inactive) | 98% (active) | 35% (inactive) and 33.8% (inactive) | 2% (inactive) | 96% (active) | 10.8% (inactive) and 24.9% (inactive) | 3% (inactive) | 97% (active) | 19.1% (inactive) and -27.2% (inactive) | 0% (inactive) | 95% (active) | 1.05% (inactive) and 69.5% (inactive) | 3% (inactive) | 97% (active) | 26.8% (inactive) and 9.15% (inactive)
CC(=O)OC(OC(C)=O)c1c2ccccc2cc2ccccc12 | 36% (inactive) | 97% (active) | 89.3% (active) | 15% (inactive) | 96% (active) | 93.2% (active) | 27% (inactive) | 97% (active) | 88.9% (active) | 14% (inactive) | 92% (active) | 91.1% (active) | 8% (inactive) | 97% (active) | 85.5% (active) | 23% (inactive) | 97% (active) | 85.7% (active)
CCOc1ccc2ccccc2c1C(Cc1ccc(Cl)cc1)NCCO (stereo unspecified) | -1% (inactive) | -1% (inactive) | 89.3% (active) | -2% (inactive) | 6% (inactive) | 93.5% (active) | -21% (inactive) | 2% (inactive) | 94.3% (active) | 1% (inactive) | -7% (inactive) | 98.6% (active) | -2% (inactive) | -3% (inactive) | 94.7% (active) | 1% (inactive) | 22% (inactive) | 98.5% (active)
c1ccc(-c2cnc(-c3ccc(-c4ncc(-c5ccccc5)o4)cc3)o2)cc1 | -13% (inactive) | -8% (inactive) | -8.4% (inactive) | -6% (inactive) | -17% (inactive) | -27.4% (inactive) | -23% (inactive) | -11% (inactive) | -47.8% (inactive) | -11% (inactive) | -10% (inactive) | 91% (active) | 0% (inactive) | 5% (inactive) | -32.6% (inactive) | 5% (inactive) | -10% (inactive) | -20.6% (inactive)
CN1CCN(CN2C(=O)C3C4C=CC(C3C2=O)C2C3C(=O)N(CN5CCN(C)CC5)C(=O)C3C42)CC1 (stereo unspecified) | -3% (inactive) | -12% (inactive) | -28.4% (inactive) and -8.45% (inactive) and -17.1% (inactive) | 1% (inactive) | 30% (inactive) | -28.4% (inactive) and 11.8% (inactive) and -15.2% (inactive) | -1% (inactive) | 0% (inactive) | -18.7% (inactive) and 18.9% (inactive) and -32.5% (inactive) | -10% (inactive) | -9% (inactive) | -7.45% (inactive) and 32.5% (inactive) and -40.9% (inactive) | 11% (inactive) | 2% (inactive) | -13.5% (inactive) and -11.5% (inactive) and -76% (inactive) | -1% (inactive) | 18% (inactive) | -4.4% (inactive) and -31.1% (inactive) and -65% (inactive)
CCOC(=O)[C@H]1Nc2ccc([N+](=O)[O-])cc2C2c3ccccc3CC21 (stereo partly specified) | 32% (inactive) | 91% (active) | 80.3% (active) | -11% (inactive) | 48% (inactive) | 87.8% (active) | 24% (inactive) | 93% (active) | 91.2% (active) | 8% (inactive) | 91% (active) | 86.3% (active) | 6% (inactive) | 89% (active) | 88.2% (active) | 17% (inactive) | 90% (active) | 84% (active)
CCCCCCCCCCCCCCCCOP(=O)(O)OP(=O)(O)OCC1OC(n2ccc(N)nc2=O)C(O)C1O (stereo unspecified) | 97% (active) | 97% (active) | -2% (inactive) and 81.4% (active) | 98% (active) | 98% (active) | -2.65% (inactive) and 89.8% (active) | 98% (active) | 98% (active) | 55% (inactive) and 87.5% (active) | 92% (active) | 90% (active) | 9.5% (inactive) and 84.7% (active) |  |  |  | 94% (active) | 95% (active) | 33% (inactive) and 90.5% (active)
